IL1B secr inh: inhibitors of inflammasome signaling (IL-1 beta secretion); THP-1 LPS/ATP IL-1B secretion, AlphaLISA, 16 h; hits give low values; 4.7% of 360,000 active; AID 743279; activity change, % at 57.5 µM; in the data active = activity change below about -50%; inconclusive = mostly about -30% to -49%
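THP-1 cells pretreated 1 hr with compounds (up to 57.5 uM final), then stimulated with LPS (250 ng/mL final) plus ATP (1.25 mM final); secreted IL-1B measured by AlphaLISA after 16 hr, decreased signal indicating inhibition.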
TDP1 cell noCPT: qHTS for Inhibitors of human tyrosyl-DNA phosphodiesterase 1 (TDP1): qHTS in cells in absence of CPT | 15% of 420,000 active | Potency, µM (series often up to 46.2 µM), for inactives: at the highest dose activity change, negative = growth inhibition, hits mostly inhibitors | DT40 Tdp1-/- hTDP1 cells, no CPT, ATP luminescence, 48 h; note: potency is the fitted concentration of half-maximal effect; nearly all actives have a fitted effect of over 55% in size
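Seeded 400 DT40-hTDP1 cells/well (vehicle DMSO, no 20 nM CPT); pinned compounds; ≥48 hr at 37 °C; CellTiter-Glo luminescence as viability measure.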
DT40 TDP1 CPT: DT40-hTDP1 cell growth loss with CPT; chicken DT40 Tdp1-/-;hTDP1 cells + 20 nM CPT, ATP luminescence, 48 h; AID 686979; 12% of 420,000 active; Potency, µM (series often up to 46.2 µM), without a hit: at the top dose activity change, negative = growth inhibition, most hits filed as inhibitors; note: potency is the fitted concentration of half-maximal effect; nearly all actives have a fitted effect of over 55% in size
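Chicken DT40 Tdp1-/- cells complemented with human TDP1, 400 cells/well, exposed to compounds plus 20 nM camptothecin for at least 48 h at 37 C; viability read as ATP content by CellTiter-Glo luminescence.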
HT1080 IDH1KD tx: toxicity to HT-1080 IDH1 knockdown cells (counter line); 2% of 360,000 active; HT-1080 IDH1 knockdown viability, ATP luminescence, 48 h; Potency, µM (titrated, usually from 46.1 µM), inactives show at the top dose activity, negative = toxicity, usual class: cytotoxic;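 note: potency is the fitted concentration of half-maximal effect; 0% = DMSO wells and -100% = cell-free medium wells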
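CellTiter-Glo luminescence after 48 h compound exposure at 37 degrees C of IDH1-knockdown HT-1080 cells in 5% FBS RPMI. %Activity scaled between DMSO wells and cell-free media wells, with curves fitted and assigned curve classes.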
HT1080NT lethal: kills 2HG-producing HT-1080-NT fibrosarcoma cells; HT-1080-NT fibrosarcoma viability, CellTiter-Glo ATP luminescence, 48 h; Potency, µM (titrated, usually from 46.1 µM), without a hit: top-dose activity, negative = less viability, most hits filed as cytotoxic; 1.6% of 360,000 active; AID 686970;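 note: NT is the 2HG producing partner of a matched IDH1 knockdown line; potency is the fitted concentration of half-maximal effect; 0% = DMSO-treated cells and -100% = media-only wells without cells; nearly all actives have a fitted effect of over 55% in size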
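750 cells/well, RPMI + 5% FBS; 2 h settle, compound pin-transfer, 48 h at 37 degrees C. CellTiter-Glo 10 min RT, luminescence. Normalized to DMSO and media-only wells.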
Active calls of the source: *; i = inactive; u = inconclusive; x = no result shown; [ ] = dose if it differs, or a comment. Sampled rows, rich in hits. Any-hit rate of the full collection: about 19%. Unless noted, calls come from the whole dose curve; as a rule, active = well fitted curve in the direction sought with a large enough effect; inconclusive = small, poorly fitted or top-dose-only effect, or another doubt; inactive = no such curve, though single readings can be large; an effect the other way counts as inactive or inconclusive. Unless noted, % is set by controls: 0 for no effect and ±100 for the full control effect.

SMILES	IL1B secr inh	TDP1 cell noCPT	DT40 TDP1 CPT	HT1080 IDH1KD tx	HT1080NT lethal
Cc1cc(C(=O)CSc2n[nH]c(N)n2)c(C)n1-c1ccc(F)cc1	2	u	21µM*	-25%	u
O=C(CCNS(=O)(=O)c1ccccc1)NCCCSc1ccccc1	13	18µM*	7.3µM*	5%	-2%
O=C(c1ccc(CS(=O)(=O)c2c(Cl)cccc2Cl)o1)N1CCCC1	4	-26%	u	3%	-2%
CC(=O)OCON[N+]([O-])=NC(C)C	x	u	11µM*	x	x
COc1ccc(C2NC(=O)c3ccccc3N2)cc1OC (configuration not stated)	3	-21%	-21%	3%	-1%
Cc1ccc2c(c1)C(=O)C1(O)CCN(c3ccccc3)C1=N2 (configuration not stated)	x	6.3µM*	8.9µM*	x	x
O=C(CCC(=O)OCC(=O)c1ccc(Br)cc1)Nc1ccc(Br)c2cccnc12	49	-8%	3%	4%	-1%
COc1cc2c(cc1OC)CN(C(C)C(=O)N1CCc3ccccc31)CC2 (configuration not stated)	37	18µM*	u	u	u
CCc1cc(/C(Cc2ccc3ccccc3n2)=N\O)c(O)cc1O	-101*	u	u	-8%	-10%
COc1cccc(-c2onc3ccc(C(=O)/C=C/N(C)C)cc23)c1	-66*	16µM*	u	-3%	-19%
O=C(CSc1ccc(-c2ccccn2)nn1)NCc1ccc(F)cc1	70	-8%	14%	-27%	-7%
CCOC(=O)c1c(-c2ccccc2)csc1NC(=O)CSc1nncs1	0	16µM*	23µM*	-18%	-21%
Cc1ccc(S(=O)(=O)N(C)c2ccc(OCC(=O)Nc3cccc(-n4cnnn4)c3C)cc2)cc1	13	u	u	-7%	-16%
Cc1ccc2c(c1)C(=O)[C@@]1(O)CCN(c3ccccc3)C1=N2	x	u	8.4µM*	x	x
CCC1CCCCN1C(=O)c1cc(COc2ccc3ncccc3c2)on1 (configuration not stated)	-19	1µM*	1.8µM*	u	-22%
CCOC(=O)N1CCN(C(=O)CC(C)S(=O)(=O)c2cc3c(cc2C)NC(=O)CO3)CC1 (configuration not stated)	14	14%	1%	10%	3%
CCOc1ccccc1-n1c(SCC(=O)Nc2ccc(CC)cc2)nc2n[nH]c(C)c2c1=N	-7	13µM*	12µM*	u	-9%
Cc1cc(-n2c(C)cc(C(=O)CSc3nnc4sc5ccccc5n34)c2C)no1	25	u	16µM*	-6%	11%
COCCCNC(=O)c1ccc(NC(=O)N2CCCCc3ccccc32)cc1	x	-3%	-1%	x	x
CN(Cc1cnn(C)c1)C(=O)C1CCC(=O)N(Cc2cccc(C(F)(F)F)c2)C1 (configuration not stated)	4	-10%	3%	6%	1%
COc1ccc(C)cc1NC(=O)Nc1ccccc1	u	-19%	-18%	0%[9.24 µM]	0%
COc1ccc(C(=O)NC(=S)N2CCN(c3ccc([N+](=O)[O-])cc3)CC2)cc1	u	u	u	1%	-1%
CC[C@]1(C(=O)OC)[C@H]2C(=O)N(C)C(=O)[C@H]2[C@H]2CN=C(SCc3ccc(C)cc3)N21	-2	-16%	-16%	21%	27%
CCC(C(=O)Nc1nnc(-c2ccco2)s1)c1ccccc1 (configuration not stated)	22	-11%	-25%	-21%	-20%
O=C(NCc1ccccc1)c1onc(CSc2ccc(Cl)cc2)c1C(=O)NCC1CC1	-5	u	u	6%	3%
SMILES	IL1B secr inh	TDP1 cell noCPT	DT40 TDP1 CPT	HT1080 IDH1KD tx	HT1080NT lethal
Cc1cc(C)nc(/N=C(\N)Nc2ccc(OCCC(C)C)cc2)n1	-98*	12µM*	9.2µM*	23µM*	15µM*
Cc1cc(C)nc(Nc2nc(C(N)c3ccccc3)cs2)n1 (configuration not stated)	u	u	u	-22%	u
Cc1coc2c(C)c3oc(=O)c(CC(=O)NCc4ccccc4)c(C)c3cc12	x	4.6µM*	5.8µM*	x	x
CCOC(=O)c1cc(C)sc1NC(=O)CN1CCN(C(=O)c2ccco2)CC1	0	u	23µM*	-16%	-7%
Cc1ccc(Cl)cc1N1CCN(C(=O)c2noc3c2CCCC3)CC1	x	u	12µM*	x	x
CN(Cc1ccccc1)C(=O)c1ccc(NC(=O)Cc2ccc(NC(=O)C3CCCN(C(=O)C4CCCC4)C3)cc2)cc1 (configuration not stated)	0	u	u	-9%	-6%
COc1cc2ccnc(C=O)c2cc1OC	-6	2.6µM*	4.6µM*	u	-19%
COc1ccc(NS(=O)(=O)c2cccc(NC(=O)c3cnccn3)c2)cc1Br	-20	18µM*	16µM*	-18%	-25%
O=C(CCc1ccccc1)N(Cc1cccnc1)c1nc2ccc(F)cc2s1	x	-6%	-23%	x	x
CC(=O)c1nn(-c2ccc(Br)cc2)cc1C(=O)c1ccccc1	0	-26%	5%	-14%	-8%
CC(C)N1CCC(N2CCN(Cc3ccc(Oc4ncccn4)cc3)CC2CCO)CC1 (configuration not stated)	-3	-1%	-8%	12%	12%
COc1ccccc1N1CCN(C[C@@H](C(=O)NC(C)(C)C)c2ccccc2)CC1	x	u	-35%	x	x
Nc1ncc(Br)cc1S(=O)(=O)NCCC(=O)NC1CCCCC1	29	-15%	u	0%	-2%
Cc1cc(C)c(Nc2nc3ccccc3n3c(C)nnc23)c(C)c1	x	13µM*	15µM*	x	x
COC(=O)c1ccc(CSC2=NC[C@@H]3[C@@H]4C(=O)N(C)C(=O)[C@@H]4[C@](Cc4ccccc4)(C(=O)OC)N23)cc1	-7	u	16µM*	-2%	-11%
CN(C)c1ccc(CN(Cc2ccco2)C(=O)c2ccc(C(C)(C)C)cc2)cc1	x	21µM*	16µM*	x	x
Cc1ccnc(NC(=O)c2cc([N+](=O)[O-])cc([N+](=O)[O-])c2)c1	9	-7%	-27%	-3%	0%
CCN(CC)S(=O)(=O)c1cc(NC(=O)c2cc([N+](=O)[O-])ccc2N2CCOCC2)ccc1C	i	16µM*	u	-15%	-14%
Cc1cccc(CNC(=O)c2oc3c(c2C)-c2nn(Cc4cccc(Cl)c4)cc2CC3)c1	x	29µM*	u	x	x
COC(=O)c1cnc(Nc2nc(C(N)c3ccccc3Cl)cs2)nc1C(F)(F)F (configuration not stated)	-6	26µM*	u	u	u
NC(=O)c1ccc(-n2nnnc2SCC(=O)Nc2ccccc2)cc1	-10	-16%	-2%	0%	-1%

High-throughput results deposited in PubChem by National Center for Advancing Translational Sciences (NCATS).
